# In article PMC12820563, “FoxP3 forms a head-to-head dimer in vivo and stabilizes its multimerization on adjacent microsatellites”:
# In all, about 16,000 sequences were measured (“rpm ratio (pull-down/input)”: median about 0.5, highest 2% from about 5.5 on). The sample as a whole holds a higher share of the highest values than the screen did.
# Molecular target: T1, MBP-FoxP3dN (Mus musculus, UniProt Q99JB6 188-423)
# T1 sequence: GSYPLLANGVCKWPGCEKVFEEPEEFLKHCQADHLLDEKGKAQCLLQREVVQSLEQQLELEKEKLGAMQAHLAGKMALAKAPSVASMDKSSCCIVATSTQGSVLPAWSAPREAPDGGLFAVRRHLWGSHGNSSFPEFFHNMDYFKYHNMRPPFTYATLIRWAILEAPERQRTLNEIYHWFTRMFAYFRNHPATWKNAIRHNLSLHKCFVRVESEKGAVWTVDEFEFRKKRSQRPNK
# Assay: PD-seq (MBP pull-down with sequencing); 20 mM Tris-HCl pH 7.5, 100 mM NaCl, 1.5 mM MgCl2, 0.4 uM protein, 0.1 uM dsDNA library, 30 min, room temperature, amylose pull-down; high values mean tight binding
# Conditions: protein: recombinant; tags: His6-MBP; chain copies: 2; dsDNA, one strand shown
# Procedure, shortened: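 Binding is reads-per-million enrichment of pull-down over input, with replicates pooled. It comes from 30 min room-temperature incubation in Tris pH 7.5 buffer with NaCl and MgCl2 of 0.4 µM His6-MBP-tagged, N-terminally truncated mouse FoxP3 or FoxP1 fragment from E. coli with 0.1 µM Klenow-filled degenerate double-stranded DNA library, followed by amylose resin capture, three washes and Illumina sequencing of the released DNA.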
row,Sequence,binding signal
1,GATGATTGTTCTCCCAGCTGATGAATTGCCAAATTCGAGTAAACAAATTTTCCTAATCTTTCTGTTCAAGCGCCATCTAC,0.453 RPM ratio (pull-down/input)
2,GATGATTGTTCTCCCAGCTGATGAATTCAGCTCATCGAGTAAACAAATTTTCCTAATCTTTCTGTTCAAGCGCCATCTAC,0.381 RPM ratio (pull-down/input)
3,GATGATTGTTCTCCCAGCTGATGAATTAAAGTGCTCGAGTAAACAAATTTTCCTAATCTTTCTGTTCAAGCGCCATCTAC,0.358 RPM ratio (pull-down/input)
4,GATGATTGTTCTCCCAGCTGATGAATTATGCCATTCGAGTAAACAAATTTTCCTAATCTTTCTGTTCAAGCGCCATCTAC,5.9 RPM ratio (pull-down/input)
5,GATGATTGTTCTCCCAGCTGATGAATTCTTTACGTCGAGTAAACAAATTTTCCTAATCTTTCTGTTCAAGCGCCATCTAC,0.372 RPM ratio (pull-down/input)
6,GATGATTGTTCTCCCAGCTGATGAATTTTGGCTCTCGAGTAAACAAATTTTCCTAATCTTTCTGTTCAAGCGCCATCTAC,0.475 RPM ratio (pull-down/input)
7,GATGATTGTTCTCCCAGCTGATGAATTGGTGGCTTCGAGTAAACAAATTTTCCTAATCTTTCTGTTCAAGCGCCATCTAC,0.748 RPM ratio (pull-down/input)
8,GATGATTGTTCTCCCAGCTGATGAATTCGCCGCATCGAGTAAACAAATTTTCCTAATCTTTCTGTTCAAGCGCCATCTAC,0.966 RPM ratio (pull-down/input)
9,GATGATTGTTCTCCCAGCTGATGAATTCCGCGCATCGAGTAAACAAATTTTCCTAATCTTTCTGTTCAAGCGCCATCTAC,1.39 RPM ratio (pull-down/input)
10,GATGATTGTTCTCCCAGCTGATGAATTCACTGTATCGAGTAAACAAATTTTCCTAATCTTTCTGTTCAAGCGCCATCTAC,0.627 RPM ratio (pull-down/input)
11,GATGATTGTTCTCCCAGCTGATGAATTGGGGGAGTCGAGTAAACAAATTTTCCTAATCTTTCTGTTCAAGCGCCATCTAC,0.355 RPM ratio (pull-down/input)
12,GATGATTGTTCTCCCAGCTGATGAATTGATTCTCTCGAGTAAACAAATTTTCCTAATCTTTCTGTTCAAGCGCCATCTAC,0.395 RPM ratio (pull-down/input)
13,GATGATTGTTCTCCCAGCTGATGAATTTAATCAATCGAGTAAACAAATTTTCCTAATCTTTCTGTTCAAGCGCCATCTAC,0.269 RPM ratio (pull-down/input)
14,GATGATTGTTCTCCCAGCTGATGAATTACGTGCCTCGAGTAAACAAATTTTCCTAATCTTTCTGTTCAAGCGCCATCTAC,0.855 RPM ratio (pull-down/input)
15,GATGATTGTTCTCCCAGCTGATGAATTATGATGGTCGAGTAAACAAATTTTCCTAATCTTTCTGTTCAAGCGCCATCTAC,1.33 RPM ratio (pull-down/input)
16,GATGATTGTTCTCCCAGCTGATGAATTATGCGCGTCGAGTAAACAAATTTTCCTAATCTTTCTGTTCAAGCGCCATCTAC,3.33 RPM ratio (pull-down/input)
17,GATGATTGTTCTCCCAGCTGATGAATTCAAAACCTCGAGTAAACAAATTTTCCTAATCTTTCTGTTCAAGCGCCATCTAC,0.276 RPM ratio (pull-down/input)
18,GATGATTGTTCTCCCAGCTGATGAATTGTTCGCCTCGAGTAAACAAATTTTCCTAATCTTTCTGTTCAAGCGCCATCTAC,0.653 RPM ratio (pull-down/input)
19,GATGATTGTTCTCCCAGCTGATGAATTTTATTGTTCGAGTAAACAAATTTTCCTAATCTTTCTGTTCAAGCGCCATCTAC,6.02 RPM ratio (pull-down/input)
20,GATGATTGTTCTCCCAGCTGATGAATTGTGTTGTTCGAGTAAACAAATTTTCCTAATCTTTCTGTTCAAGCGCCATCTAC,8.43 RPM ratio (pull-down/input)
21,GATGATTGTTCTCCCAGCTGATGAATTTTGTCGATCGAGTAAACAAATTTTCCTAATCTTTCTGTTCAAGCGCCATCTAC,1.18 RPM ratio (pull-down/input)

row,Sequence,binding signal
1,GATGATTGTTCTCCCAGCTGATGAATTTGATGTGTCGAGTAAACAAATTTTCCTAATCTTTCTGTTCAAGCGCCATCTAC,6.14 RPM ratio (pull-down/input)
2,GATGATTGTTCTCCCAGCTGATGAATTGTCTTACTCGAGTAAACAAATTTTCCTAATCTTTCTGTTCAAGCGCCATCTAC,0.469 RPM ratio (pull-down/input)
3,GATGATTGTTCTCCCAGCTGATGAATTGCCACTCTCGAGTAAACAAATTTTCCTAATCTTTCTGTTCAAGCGCCATCTAC,1.37 RPM ratio (pull-down/input)
4,GATGATTGTTCTCCCAGCTGATGAATTATCCTGCTCGAGTAAACAAATTTTCCTAATCTTTCTGTTCAAGCGCCATCTAC,0.234 RPM ratio (pull-down/input)
5,GATGATTGTTCTCCCAGCTGATGAATTCTCTACTTCGAGTAAACAAATTTTCCTAATCTTTCTGTTCAAGCGCCATCTAC,0.233 RPM ratio (pull-down/input)
6,GATGATTGTTCTCCCAGCTGATGAATTGTATGGGTCGAGTAAACAAATTTTCCTAATCTTTCTGTTCAAGCGCCATCTAC,1.19 RPM ratio (pull-down/input)
7,GATGATTGTTCTCCCAGCTGATGAATTGGTTATGTCGAGTAAACAAATTTTCCTAATCTTTCTGTTCAAGCGCCATCTAC,2.38 RPM ratio (pull-down/input)
8,GATGATTGTTCTCCCAGCTGATGAATTTGTGCATTCGAGTAAACAAATTTTCCTAATCTTTCTGTTCAAGCGCCATCTAC,7.63 RPM ratio (pull-down/input)
9,GATGATTGTTCTCCCAGCTGATGAATTGCGCCACTCGAGTAAACAAATTTTCCTAATCTTTCTGTTCAAGCGCCATCTAC,7.19 RPM ratio (pull-down/input)
10,GATGATTGTTCTCCCAGCTGATGAATTCGCATCCTCGAGTAAACAAATTTTCCTAATCTTTCTGTTCAAGCGCCATCTAC,5.74 RPM ratio (pull-down/input)
11,GATGATTGTTCTCCCAGCTGATGAATTTATGCAATCGAGTAAACAAATTTTCCTAATCTTTCTGTTCAAGCGCCATCTAC,4.25 RPM ratio (pull-down/input)
12,GATGATTGTTCTCCCAGCTGATGAATTATACGAGTCGAGTAAACAAATTTTCCTAATCTTTCTGTTCAAGCGCCATCTAC,0.404 RPM ratio (pull-down/input)
13,GATGATTGTTCTCCCAGCTGATGAATTCTCTGCCTCGAGTAAACAAATTTTCCTAATCTTTCTGTTCAAGCGCCATCTAC,0.284 RPM ratio (pull-down/input)
14,GATGATTGTTCTCCCAGCTGATGAATTTTAGTTATCGAGTAAACAAATTTTCCTAATCTTTCTGTTCAAGCGCCATCTAC,1.33 RPM ratio (pull-down/input)
15,GATGATTGTTCTCCCAGCTGATGAATTTTATACATCGAGTAAACAAATTTTCCTAATCTTTCTGTTCAAGCGCCATCTAC,0.598 RPM ratio (pull-down/input)
16,GATGATTGTTCTCCCAGCTGATGAATTGCGGCATTCGAGTAAACAAATTTTCCTAATCTTTCTGTTCAAGCGCCATCTAC,7.34 RPM ratio (pull-down/input)
17,GATGATTGTTCTCCCAGCTGATGAATTAAGCCGATCGAGTAAACAAATTTTCCTAATCTTTCTGTTCAAGCGCCATCTAC,0.427 RPM ratio (pull-down/input)
18,GATGATTGTTCTCCCAGCTGATGAATTGCATCCATCGAGTAAACAAATTTTCCTAATCTTTCTGTTCAAGCGCCATCTAC,5.42 RPM ratio (pull-down/input)
19,GATGATTGTTCTCCCAGCTGATGAATTAACCGATTCGAGTAAACAAATTTTCCTAATCTTTCTGTTCAAGCGCCATCTAC,0.251 RPM ratio (pull-down/input)
20,GATGATTGTTCTCCCAGCTGATGAATTAATTATGTCGAGTAAACAAATTTTCCTAATCTTTCTGTTCAAGCGCCATCTAC,1.89 RPM ratio (pull-down/input)
21,GATGATTGTTCTCCCAGCTGATGAATTGTATATCTCGAGTAAACAAATTTTCCTAATCTTTCTGTTCAAGCGCCATCTAC,3.03 RPM ratio (pull-down/input)

row,Sequence,binding signal
1,GATGATTGTTCTCCCAGCTGATGAATTATATGTATCGAGTAAACAAATTTTCCTAATCTTTCTGTTCAAGCGCCATCTAC,2.22 RPM ratio (pull-down/input)
2,GATGATTGTTCTCCCAGCTGATGAATTTTGCTTCTCGAGTAAACAAATTTTCCTAATCTTTCTGTTCAAGCGCCATCTAC,2.58 RPM ratio (pull-down/input)
3,GATGATTGTTCTCCCAGCTGATGAATTGGCTGAATCGAGTAAACAAATTTTCCTAATCTTTCTGTTCAAGCGCCATCTAC,0.239 RPM ratio (pull-down/input)
4,GATGATTGTTCTCCCAGCTGATGAATTTATTTAGTCGAGTAAACAAATTTTCCTAATCTTTCTGTTCAAGCGCCATCTAC,5.5 RPM ratio (pull-down/input)
5,GATGATTGTTCTCCCAGCTGATGAATTACTCCAGTCGAGTAAACAAATTTTCCTAATCTTTCTGTTCAAGCGCCATCTAC,0.213 RPM ratio (pull-down/input)
6,GATGATTGTTCTCCCAGCTGATGAATTCGTGTTGTCGAGTAAACAAATTTTCCTAATCTTTCTGTTCAAGCGCCATCTAC,2.75 RPM ratio (pull-down/input)
7,GATGATTGTTCTCCCAGCTGATGAATTTAGCATTTCGAGTAAACAAATTTTCCTAATCTTTCTGTTCAAGCGCCATCTAC,6.35 RPM ratio (pull-down/input)
8,GATGATTGTTCTCCCAGCTGATGAATTACGCGCCTCGAGTAAACAAATTTTCCTAATCTTTCTGTTCAAGCGCCATCTAC,1.67 RPM ratio (pull-down/input)
9,GATGATTGTTCTCCCAGCTGATGAATTGATGCAATCGAGTAAACAAATTTTCCTAATCTTTCTGTTCAAGCGCCATCTAC,5.86 RPM ratio (pull-down/input)
10,GATGATTGTTCTCCCAGCTGATGAATTTGATTGCTCGAGTAAACAAATTTTCCTAATCTTTCTGTTCAAGCGCCATCTAC,5.45 RPM ratio (pull-down/input)
11,GATGATTGTTCTCCCAGCTGATGAATTTTCTTTATCGAGTAAACAAATTTTCCTAATCTTTCTGTTCAAGCGCCATCTAC,1.27 RPM ratio (pull-down/input)
12,GATGATTGTTCTCCCAGCTGATGAATTGTACTATTCGAGTAAACAAATTTTCCTAATCTTTCTGTTCAAGCGCCATCTAC,0.669 RPM ratio (pull-down/input)
13,GATGATTGTTCTCCCAGCTGATGAATTAGTAAACTCGAGTAAACAAATTTTCCTAATCTTTCTGTTCAAGCGCCATCTAC,1.08 RPM ratio (pull-down/input)
14,GATGATTGTTCTCCCAGCTGATGAATTCTTGTGTTCGAGTAAACAAATTTTCCTAATCTTTCTGTTCAAGCGCCATCTAC,0.821 RPM ratio (pull-down/input)
15,GATGATTGTTCTCCCAGCTGATGAATTCGGCAGCTCGAGTAAACAAATTTTCCTAATCTTTCTGTTCAAGCGCCATCTAC,1.36 RPM ratio (pull-down/input)
16,GATGATTGTTCTCCCAGCTGATGAATTCTGTTATTCGAGTAAACAAATTTTCCTAATCTTTCTGTTCAAGCGCCATCTAC,6.72 RPM ratio (pull-down/input)
17,GATGATTGTTCTCCCAGCTGATGAATTATAAGATTCGAGTAAACAAATTTTCCTAATCTTTCTGTTCAAGCGCCATCTAC,0.351 RPM ratio (pull-down/input)
18,GATGATTGTTCTCCCAGCTGATGAATTGCAGCCTTCGAGTAAACAAATTTTCCTAATCTTTCTGTTCAAGCGCCATCTAC,2.83 RPM ratio (pull-down/input)
19,GATGATTGTTCTCCCAGCTGATGAATTTATCTAATCGAGTAAACAAATTTTCCTAATCTTTCTGTTCAAGCGCCATCTAC,0.706 RPM ratio (pull-down/input)
20,GATGATTGTTCTCCCAGCTGATGAATTGTAGCGGTCGAGTAAACAAATTTTCCTAATCTTTCTGTTCAAGCGCCATCTAC,0.618 RPM ratio (pull-down/input)
21,GATGATTGTTCTCCCAGCTGATGAATTTTTTTTTTCGAGTAAACAAATTTTCCTAATCTTTCTGTTCAAGCGCCATCTAC,0.217 RPM ratio (pull-down/input)
